# Assay results: PubChem BioAssay AID1347150 (National Center for Advancing Translational Sciences (NCATS), 2019)
# Records with an inconclusive call do not appear. Calls of active or inactive are those of the source. The call rests on the fitted dose curve; in most records, active means well fitted curve in the direction sought with a large enough effect; inconclusive means small, poorly fitted or top-dose-only effect, or another doubt; inactive means no such curve, though single readings can be large or run the other way. Numbered stars: 1 amine (or outer) side, 2 acyl side, 3 side chain; on linkers, the order of the positions; unused ones are H or OH. Bridge positions count the residues as written; N and C are the ends. Square brackets hold non-standard residues; d marks the D form. Peptide text beside a SMILES is read from it. I, II: the chains in the order shown. ξ: configuration not given here. Actinocin(9to1) = Cc1c2oc3c(C)ccc(C(=O)[*:1])c3nc-2c(C(=O)[*:2])c(N)c1=O; aThr = C[C@H](O)[C@H](N)C(=O)O; NMeV = CN[C@H](C(=O)O)C(C)C; ξNMeV = CNC(C(=O)O)C(C)C; ξV = CC(C)C(N)C(=O)O; Sar = CNCC(=O)O
# Test system: Zika virus NS2B-NS3 protease (linked)
# Experiment: Optimization screen NINDS AMC qHTS for Zika virus inhibitors: Linked NS2B-NS3 protease assay
# Settings: recombinant linked NS2B-NS3 protease, AMC fluorogenic substrate; series mostly up to 52.5 µM; activity change, negative = inhibition: at the top concentration
# From the text: Avindra Nath, Ph.D., National Institute of Neurological Disorders and Stroke (NINDS), Bethesda, MD
# Radhakrishnan Padmanabhan, Ph.D., Georgetown University (GU), Washington D.C.
# Zika Virus causes congenital defects, including microcephaly and is associated with Guillain-Barre syndrome, eningoencephalitis and myelitis in infected adult. […] Using a target-based approach, we hope to establish a screening paradigm to uncover novel, cell-active NS2B-NS3 protease (Zika Virus) specific inhibitors from NCATS' collection of small molecules using qHTS.
# Four assay panel was created to identify potential Zika Virus inhibitors. Namely, (1) GU unlinked NS2B-NS3 AMC tagged protease qHTS, (2) GU unlinked NS2B-NS3 Rhodamine tagged protease qHTS, (3) NINDS linked NS2B-NS3 AMC tagged protease qHTS, (4) NINDS linked NS2B-NS3 Rhodamine tagged protease qHTS. Active compounds were re-acquired and re-screened to confirm inhibition. Inhibitors were further screened against various confirmatory and counterscreens in dose response format.
# Early Translation Branch (ETB)
# National Center for Advancing Translational Sciences (NCATS), Rockville, MD
# National Institute of Health (NIH), Bethesda, Maryland
# For the linked assay, Nath lab (NINDS) provided the purified linked NS2B-NS3 protease which is consists of hydrophilic domain of NS2B linked to the NS3 protease domain by a flexible (-GGGGSGGGG-) linker. Control compound aprotinin is obtained from Thermo Scientific (#78432; Waltham, Massachusetts). NS2B-NS3 AMC substrate (Bz-Nle-Lys-Arg-Arg-AMC; Nle-KRR-AMC) purchased from Bachem (#I-1995; Torrance, CA). Ac-VKTGKR-AMC purchased from Genscript or Bachem, Ac-FAAGKR-AMC purchased from Genscript, Ac-GLVKRR-AMC purchased from Genscript, Ac-LKKR-AMC purchased from Genscript.
# NINDS AMC linked NS2B-NS3 protease qHTS protocol:
# Briefly, 3 microL of Zika virus linked NS2B-NS3 protease (1 nM for linked final concentration), in assay buffer (10 mM Tris-HCl pH 8.0 with 0.01% Tween 20) was dispensed into a 1,536-well solid-bottom black plate (Greiner Bio One, Monroe, NC). Twenty-three nL of compounds (final concentration range 7.28 nM to 114 microM) or control Aprotinin (final concentration range 3.47 nM to 114 microM) were transferred via Wako Pin-tool (Wako Automation, Richmond, VA). Samples were incubated (room temperature, protected from light) for 15 minutes followed by a 1 microL AMC substrate addition of (final concentration of 10 microM; Km = 18.3 µM). Plates were then read immediately on a ViewLux High-throughput CCD imager (PerkinElmer, Waltham, MA) equipped with standard UV fluorescence optics (340(30) nm excitation, 450(20) nm emission) then incubated (room temperature, protected from light) for 15 minutes (~20% conversion). The change in fluorescence intensity over the 15-minute reaction period was normalized against no-inhibitor and no-enzyme controls and the resulting percent inhibition data were fitted to a 4-parameter Hill equation. Aprotinin was used as the intraplate control.
Compound,"activity change, negative = inhibition",Potency
CCOc1ccc(C2C(=O)N(C3CCCCC3)CC(=O)N2Cc2ccc(F)cc2)cc1OC (stereo not given),4.99% (inactive),
CC=CCC(C)C(O)C1C(=O)NC(CC)C(=O)N(C)CC(=O)N(C)C(CC(C)C)C(=O)NC(C(C)C)C(=O)N(C)C(CC(C)C)C(=O)NC(C)C(=O)NC(C)C(=O)N(C)C(CC(C)C)C(=O)N(C)C(CC(C)C)C(=O)N(C)C(C(C)C)C(=O)N1C (stereo not given),7.12% (inactive),
COc1c(C)c2c(c(O)c1C/C=C(\C)CCC(=O)O)C(=O)OC2,-3.86% (inactive),
O=c1cc(-c2ccccc2)oc2cc(O)c(O)c(O)c12,-18.3% (inactive),
O=C1c2c(O)ccc([N+](=O)[O-])c2C(=O)c2c([N+](=O)[O-])ccc(O)c21,,44.1 µM (active)
COC(=O)Nc1nc2ccc(C(=O)c3ccccc3)cc2[nH]1,7.48% (inactive),
CCC(CC)(NC(=O)C(C)C)C(=O)N[C@@H](CCCN=C(N)N)C(=O)NC1(C(=O)NC(c2ccc(F)cc2)c2ccc(F)cc2)CCCC1,14.4% (inactive),
CC(C)(C)CC(C)(C)c1ccc(OCCOCC[N+](C)(C)Cc2ccccc2)cc1,,inactive
Nc1ccn([C@@H]2O[C@H](CO)[C@@H](O)C2(F)F)c(=O)n1,7.77% [at 114 µM] (inactive),
CO[C@H]1C[C@H](O[C@@H]2/C(C)=C/C[C@@H]3C[C@@H](C[C@]4(CC[C@H](C)[C@@H](C5CCCCC5)O4)O3)OC(=O)[C@@H]3C=C(C)/C(=N/O)[C@H]4OC/C(=C\C=C\[C@@H]2C)[C@]43O)O[C@@H](C)[C@@H]1O,-35.6% (inactive),
Cn1cnc([N+](=O)[O-])c1Sc1ncnc2nc[nH]c12,,inactive
CCCCOc1ccc(C2C(=O)N(C3CCCCC3)CC(=O)N2C2CCCCC2)cc1 (stereo not given),-23.4% (inactive),
O[C@@H](c1cc(C(F)(F)F)nc2c(C(F)(F)F)cccc12)[C@H]1CCCCN1,11.7% (inactive),
C[C@H]1O[C@@H](O[C@H]2CC[C@@]3(C)[C@H](CC[C@@H]4[C@@H]3C[C@@H](O)[C@]3(C)[C@@H](C5=CC(=O)OC5)CC[C@]43O)C2)C[C@H](O)[C@@H]1O[C@H]1C[C@H](O)[C@H](O[C@H]2C[C@H](O)[C@H](O[C@@H]3O[C@H](CO)[C@@H](O)[C@H](O)[C@H]3O)[C@@H](C)O2)[C@@H](C)O1,-19.2% (inactive),
CC(=O)Nc1ccc([C@H](C)C(=O)Nc2ncc(C(C)C)s2)cc1,7.38% (inactive),
C[C@H]1O[C@@H](O[C@H]2[C@@H](O)C[C@H](O[C@H]3[C@@H](O)C[C@H](O[C@H]4CC[C@@]5(C)[C@H](CC[C@@H]6[C@@H]5C[C@@H](O)[C@]5(C)[C@@H](C7=CC(=O)OC7)CC[C@]65O)C4)O[C@@H]3C)O[C@@H]2C)C[C@H](O)[C@@H]1O,6.73% [at 114 µM] (inactive),
Nc1ncnc2c1ncn2[C@@H]1O[C@H](C[C@@H](N)CC[C@H](N)C(=O)O)[C@@H](O)[C@H]1O,-6.57% (inactive),
CN1CCN(C(=O)CCN2C(=O)/C(=C\c3ccccc3F)SC2=S)CC1,9.29% [at 114 µM] (inactive),
CC1O[C@@H](O[C@@H]2C(O)C[C@H](O[C@@H]3C(O)C[C@@H](OC4CC[C@@]5(C)C6CC(O)[C@@]7(C)C(C8=CC(=O)OC8)CC[C@@]7(O)C6CC[C@@H]5C4)OC3C)OC2C)CC(O)[C@H]1O (stereo not given in full),4.73% (inactive),
"Cc1c2oc3c(C)ccc(C(=O)N[C@@H]4C(=O)NC(C(C)C)C(=O)N5CCC[C@H]5C(=O)N(C)CC(=O)N(C)C(C(C)C)C(=O)O[C@@H]4C)c3nc-2c(C(=O)N[C@@H]2C(=O)NC(C(C)C)C(=O)N3CCC[C@H]3C(=O)N(C)CC(=O)N(C)C(C(C)C)C(=O)O[C@@H]2C)c(N)c1=O (stereo not given in full) (I: T[ξV]P[Sar][ξNMeV] / II: T[ξV]P[Sar][ξNMeV]; ester I:1-I:C, II:1-II:C; linker I:N-II:N via Actinocin(9to1))",-2.5% (inactive),

Compound,"activity change, negative = inhibition",Potency
Nc1nc(=S)c2[nH]cnc2[nH]1,,inactive
O=C1c2cccc3c2[C@@H](CCC3)CN1[C@@H]1CN2CCC1CC2,-3.68% (inactive),
NC(=O)C(=O)O,11.6% (inactive),
CCCCC(CC)CN=C(N)NC(N)=NCCCCCCN=C(N)NC(N)=NCC(CC)CCCC (stereo not given),,19.2 µM (active)
Cc1ccccc1CNc1ncnc2c1ncn2C1OC(CO)C(O)C1O (stereo not given),-8.32% (inactive),
C[S+](CC[C@H](N)C(=O)O)C[C@H]1O[C@@H](n2cnc3c(N)ncnc32)[C@H](O)[C@H]1O (stereo not given in full),-24.3% (inactive),
CC1OC(OC2C(O)CC(OC3C(O)CC(OC4CCC5(C)C(CCC6C5CC(O)C5(C)C(C7=CC(=O)OC7)CCC65O)C4)OC3C)OC2C)CC(O)C1O (stereo not given),4.68% [at 114 µM] (inactive),
CCOc1ccc(C2C(=O)N(C3CCCCCC3)CC(=O)N2CCc2ccc(Cl)cc2)cc1OC (stereo not given),2.88% (inactive),
COc1c2occc2cc2ccc(=O)oc12,,inactive
CC(C)C[C@@H](NC(=O)[C@H](Cc1ccccc1)NC(=O)c1cnccn1)B(O)O,-1.73% [at 114 µM] (inactive),
C[C@H](NC(=O)C(=O)Nc1ccccc1C(C)(C)C)C(=O)N[C@@H](CC(=O)O)C(=O)COc1c(F)c(F)cc(F)c1F,3.42% (inactive),
"Cc1c2oc3c(C)ccc(C(=O)N[C@@H]4C(=O)N[C@@H](C(C)C)C(=O)N5CCC[C@@H]5C(=O)N(C)CC(=O)N(C)[C@@H](C(C)C)C(=O)O[C@H]4C)c3nc-2c(C(=O)N[C@@H]2C(=O)N[C@@H](C(C)C)C(=O)N3CCC[C@@H]3C(=O)N(C)CC(=O)N(C)[C@@H](C(C)C)C(=O)O[C@H]2C)c(N)c1=O (I: [aThr]V[dP][Sar][NMeV] / II: [aThr]V[dP][Sar][NMeV]; ester I:1-I:C, II:1-II:C; linker I:N-II:N via Actinocin(9to1))",-35.3% (inactive),
Cc1nc(Nc2ncc(C(=O)Nc3c(C)cccc3Cl)s2)cc(N2CCN(CCO)CC2)n1,,355 µM (active)
S=c1nc[nH]c2nc[nH]c12,,inactive
Nc1ncnc2c1ncn2[C@@H]1O[C@H](CSCC[C@H](N)C(=O)O)[C@@H](O)[C@H]1O,-22.3% (inactive),
CC[C@@H](C)[C@H]1O[C@]2(CC[C@H]1C)C[C@@H]1C[C@@H](CC=C(C)[C@@H](O[C@H]3C[C@H](OC)[C@@H](O[C@H]4C[C@H](OC)[C@@H](O)[C@H](C)O4)[C@H](C)O3)[C@@H](C)C=CC=C3CO[C@@H]4[C@H](O)C(C)=C[C@@H](C(=O)O1)[C@]34O)O2,1.01% (inactive),
CCc1nc(N)nc(N)c1-c1ccc(Cl)cc1,,inactive
CO[C@H]1C[C@@H](O[C@@H]2/C(C)=C/C[C@@H]3C[C@@H](C[C@]4(CC[C@H](C)[C@@H](C5CCCCC5)O4)O3)OC(=O)[C@@H]3C=C(C)/C(=N/O)[C@H]4OC/C(=C\C=C\[C@@H]2C)[C@]43O)O[C@@H](C)[C@H]1O,-44.5% (inactive),
C[C@H]1O[C@@H](O[C@H]2[C@@H](O)C[C@H](O[C@H]3[C@@H](O)C[C@H](O[C@H]4CC[C@]5(C)C6C[C@@H](O)[C@]7(C)[C@@H](C8=CC(=O)OC8)CC[C@]7(O)C6CC[C@@H]5C4)O[C@@H]3C)O[C@@H]2C)C[C@H](O)[C@@H]1O (stereo not given in full),0.817% (inactive),
OC(c1cc(C(F)(F)F)nc2c(C(F)(F)F)cccc12)C1CCCCN1 (stereo not given),9.63% (inactive),
